In PubChem BioAssay (NCI):
About 79,000 compounds went through this panel and 15% of them were active in at least one assay; those are over-represented in the sample as a whole. Values without a mark were called inactive. The source made the active and inactive calls. Cut-off read from the data, not from the text of the source: active = growth inhibition above about 70%; inactive = the rest.

Legend:
[1] = NCI Yeast Anticancer Drug Screen. Data for the rad50 strain (AID 155);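 note: 0% = growth of vehicle-only cultures of the same strain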; settings: S. cerevisiae rad50 strain growth inhibition, hits give high values
How it was run: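 Yeast carrying a defined DNA repair defect were exposed to test compounds, and growth was compared with vehicle-treated controls to give percent inhibition.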

[2] = NCI Yeast Anticancer Drug Screen. Data for the mec2-1 strain (AID 157); settings: S. cerevisiae mec2-1 strain, hits give high values
How it was run: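 mec2-1 yeast strain, carrying an alteration in DNA damage repair or cell cycle control, was exposed to compounds; growth inhibition was measured relative to vehicle-treated controls.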

[3] = NCI Yeast Anticancer Drug Screen. Data for the sgs1 mgt1 strain (AID 161);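 note: 0% = growth of cultures given vehicle only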; settings: S. cerevisiae sgs1 mgt1 strain, hits give high values
How it was run: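 Percent growth inhibition was derived by comparing compound-exposed mutant yeast with vehicle-exposed cultures. The strain carries alterations in DNA damage repair.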

[4] = NCI Yeast Anticancer Drug Screen. Data for the cln2 rad14 strain (AID 165);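 note: 0% = growth equal to vehicle treated cultures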; settings: S. cerevisiae cln2 rad14 strain, hits give high values
How it was run: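 Yeast carrying cln2 and rad14 alterations (cell cycle control and DNA damage repair) were exposed to compounds. Growth inhibition was measured against vehicle-treated controls.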

[5] = NCI Yeast Anticancer Drug Screen. Data for the bub3 strain (AID 167); settings: S. cerevisiae bub3 mutant strain, hits give high values
How it was run: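 Compounds were applied to a genetically altered yeast strain carrying a cell-cycle control defect. Growth inhibition was scored against vehicle-treated controls.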

[6] = NCI Yeast Anticancer Drug Screen. Data for the mlh1 rad18 strain (AID 175); settings: S. cerevisiae mlh1 rad18 strain growth inhibition, hits give high values
How it was run: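 Growth inhibition of the yeast strain was measured after compound exposure and expressed relative to vehicle-treated controls. The strain carries defined defects in DNA damage repair.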

[7] = at 5.0 µM (retest, dose inferred, filed as 0.5)
[8] = at 50.0 µM (retest, dose inferred, filed as 5.0)

| Structure (SMILES) | growth inhibition [1, 7] | growth inhibition [1, 8] | growth inhibition ([1]; at 50.0 µM) | growth inhibition [2, 7] | growth inhibition [2, 8] | growth inhibition ([2]; at 50.0 µM) | growth inhibition [3, 7] | growth inhibition [3, 8] | growth inhibition ([3]; at 50.0 µM) | growth inhibition [4, 7] | growth inhibition [4, 8] | growth inhibition ([4]; at 50.0 µM) | growth inhibition [5, 7] | growth inhibition [5, 8] | growth inhibition ([5]; at 50.0 µM) | growth inhibition [6, 7] | growth inhibition [6, 8] | growth inhibition ([6]; at 50.0 µM) |
| --- | --- | --- | --- | --- | --- | --- | --- | --- | --- | --- | --- | --- | --- | --- | --- | --- | --- | --- |
| c1ccc2c(c1)oc1cc3ccncc3cc12 | 43% | 96% (active) | 96.8% (active) | 11% | 86% (active) | 86.3% (active) | 3% | 83% (active) | 94.8% (active) | 9% | 89% (active) | 92% (active) | 24% | 94% (active) | 96% (active) | 14% | 92% (active) | 95.2% (active) |
| COC(=O)c1cccc2c1C(=O)c1ccccc1-2 | -7% | 37% | 22.7% | -37% | -14% | -9.6% | -8% | -11% | -5.9% | -3% | -19% | 71.2% (active) | -23% | -54% | -10.7% | -2% | -6% | 1.55% |
| COc1ccc2nc(NC(=O)Nc3c(Cl)cccc3Cl)sc2c1 | 13% | 99% (active) | 98.4% (active) | -3% | 99% (active) | 99.3% (active) | 20% | 99% (active) | 99% (active) | 15% | 98% (active) | 97.6% (active) | 2% | 99% (active) | 98.7% (active) | 30% | 98% (active) | 98.3% (active) |
| Cc1cccc2c1CC1(C2)Cc2c(C)cccc2C1=O (stereo not given) | -3% | 87% (active) | 36.9% | -30% | 78% (active) | 42.1% | -23% | 68% | 57.6% | 26% | 20% | 55.5% | 21% | 92% (active) | 70% (active) | -11% | 52% | 50.4% |
| CCN(CC)CCCCCCNc1cc(Cl)cc2cccnc12 | 18% | 71% (active) | 91.6% (active) | 14% | 64% | 89.9% (active) | 28% | 94% (active) | 97.5% (active) | 26% | 68% | 97% (active) | 42% | 79% (active) | 85.4% (active) | 27% | 84% (active) | 97.5% (active) |
